G9a inh: blocks human histone lysine methyltransferase G9a; G9a H3K9 monomethylation, AlphaScreen, 2 h; Potency, µM (top dose mostly 102 µM), for the others: at the highest dose activity, negative = inhibition, most hits filed as inhibitors; 8.8% of 350,000 active; AID 504332; note: potency is the fitted concentration of half-maximal effect; nearly all actives have a fitted effect of over 75% in size
Target sequence (Q96KQ7 913-1193 limits assumed): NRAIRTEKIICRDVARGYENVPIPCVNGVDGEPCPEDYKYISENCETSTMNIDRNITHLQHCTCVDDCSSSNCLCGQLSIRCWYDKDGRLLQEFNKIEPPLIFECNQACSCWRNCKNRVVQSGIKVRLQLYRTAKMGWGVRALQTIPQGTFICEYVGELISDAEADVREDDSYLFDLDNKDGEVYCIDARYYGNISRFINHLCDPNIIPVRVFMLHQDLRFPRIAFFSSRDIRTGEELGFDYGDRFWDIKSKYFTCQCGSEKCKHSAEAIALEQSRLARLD
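Signal arises when biotinylated H3K9 peptide, once monomethylated, bridges streptavidin donor and antibody-captured acceptor beads. Enzyme at 20 nM was preincubated 15 min with test compounds; peptide 500 nM and SAM 20 uM then reacted for 2 h.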
Tau ThT inhib: tau fibrillization inhibition (ThT binding); Potency, µM (titrated, usually from 57.4 µM), for the others: top-dose activity, negative = inhibition, actives largely listed as inhibitors; recombinant tau K18 P301L, heparin-induced fibrillization, ThT fluorescence; P10636; 2.1% of 270,000 active; note: potency is the fitted concentration of half-maximal effect; nearly all actives have a fitted effect of over 55% in size
Target sequence (P10636 561-689 P618L limits assumed): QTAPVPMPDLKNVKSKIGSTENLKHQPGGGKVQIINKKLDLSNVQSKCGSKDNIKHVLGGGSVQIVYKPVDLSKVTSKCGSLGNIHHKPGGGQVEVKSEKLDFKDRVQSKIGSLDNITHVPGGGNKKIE
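Tau K18 P301L fragment (15 uM unlabeled plus 0.24 uM Alexa 594-labeled) in 100 mM sodium acetate pH 7 with compound, fibrillization induced by 20 uM heparin for 6 hr at 37 C. Thioflavin T (30 uM) added, fluorescence read after 1 hr (ex 450, em 510 nm).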
Sfp PPTase inh: inhibitors of Bacillus subtilis Sfp phosphopantetheinyl transferase; Biochemical Sfp PPTase activity, qHTS; Potency, µM, inactives show largest response in the series, negative = inhibition, actives largely listed as inhibitors; 3.5% of 310,000 active; AID 1490;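 note: the enzyme is Sfp with the accession as filed and its product quenches rhodamine fluorescence; potency is the fitted concentration of half-maximal effect; 0% = enzyme reaction without inhibitor and -100% = no enzyme wells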
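Compounds were incubated with enzyme (final 15 nM) for 15 min at room temperature before substrate addition started the reaction. Fluorescence at 525 nm excitation, 598 nm emission was recorded immediately and after 30 minutes.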
Tau FP inhib: tau fibrillization inhibition (FP); P10636; K18 P301L tau heparin fibrillization, Alexa594 FP, 6 h; Potency, µM (top dose mostly 57.7 µM), inactives show at the highest dose activity, negative = inhibition, most hits filed as inhibitors; 0.39% of 280,000 active; AID 1468; note: potency is the fitted concentration of half-maximal effect; nearly all actives have a fitted effect of over 55% in size
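Steps: dispense K18 P301L tau (15 uM plus 0.24 uM Alexa 594 tracer, final) in pH 7 sodium acetate; add compound; add heparin (20 uM final); incubate 6 hr, 37 C; add ThT (30 uM final); after 1 hr ambient, read FP.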
Tau fluor counter: counter-screen for tau fibril formation inhibitors; Potency, µM (series often up to 57.7 µM), without a hit: at the top dose activity change, negative = decrease; tau K18 P301L Alexa594 fluorescence, heparin fibrillization; 0.93% of 280,000 active; AID 1463; note: potency is the fitted concentration of half-maximal effect; nearly all actives have a fitted effect of over 55% in size
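Human tau K18 P301L (15 uM unlabeled, 0.24 uM Alexa 594-labeled) in 100 mM sodium acetate pH 7 with 20 uM heparin, 6 hr at 37 C. ThT 30 uM added, 1 hr ambient; Alexa 594 FP and total fluorescence read at 555/632 nm.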
Coupling enz: coupling enzyme interference in Giardia aldolase counter-screen; coupling enzyme system counterscreen, AmpLite Red fluorescence; 0.67% of 290,000 active; activity change, negative = inhibition, % at 58.2 µM, hits read low; in the data active = activity change below about -30%
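Fluorescence at 525 nm excitation and 598 nm emission measured inhibition of the coupled detection system without aldolase. Compounds (at 57.5 uM final) were preincubated 10 min at room temperature with coupling enzyme reagent before a 20 min substrate/AmpLite Red step.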
* hit, by the source's call; ? = inconclusive; / = not tested or not shown; [ ] = another dose, or the depositor's remark. Only some compounds are listed: those with a hit (about 11% of all), similar ones and a draw of the others. Unless noted, calls come from the whole dose curve; as a rule, active = well fitted curve in the direction sought with a large enough effect; inconclusive = small, poorly fitted or top-dose-only effect, or another doubt; inactive = no such curve, though single readings can be large; an effect the other way counts as inactive or inconclusive. Unless noted, % is set by controls: 0 for no effect and ±100 for the full control effect.

SMILES	G9a inh	Tau ThT inhib	Sfp PPTase inh	Tau FP inhib	Tau fluor counter	Coupling enz
CCOc1ccc(C(=O)Nc2ccc(CN3CCOCC3)cc2)cc1Br	-10.3%[59 µM]	/	3.0%	/	/	1.5
Cc1cc(/C=C2\SC(=O)NC2=O)c(C)n1-c1ccc(N(C)C)cc1	13.7%	/	16.9%	/	/	2.0
O=C(C1CCCN(Cc2ccccc2Cl)C1)N1CCCCC1 (stereo not given)	10µM*	/	-25.3%	/	/	2.2
CCOC(=O)C1CCN(C(=O)CSCc2nc(-c3ccc(OCC)cc3)oc2C)CC1	-13.2%[59 µM]	?	15.7%	7.9%	-4.1%	2.6
Cc1c(Cl)cccc1NC(=O)Cn1c(=O)n(Cc2ccco2)c(=O)c2oc3ccccc3c21	-23.1%[59 µM]	3.6%	/	-10.8%	-10.6%	/
CCN1CCN(c2ncc3c(n2)CCN(Cc2sccc2C)C3)CC1	17.8µM*	-14.2%	/	1.1%	2.5%	/
CC1CN(CCOc2ccc(Cl)c(Cl)c2)CC(C)O1 (stereo not given)	8.91µM*	/	-27.8%	/	/	-7.4
CCN1CCN(c2ccc(NC(=O)CCc3c(C)nc4c(-c5ccc(F)cc5)c(C)nn4c3C)cc2)CC1	?	?	-3.2%	2.3%	17.8µM*[quencher]	-2.7
COc1ccc(C(=O)Nc2ccc3nc(N4CCCCC4)cc(C)c3c2)c(OC)c1	5.4%[59 µM]	?	3.9%	7.4%	?	1.7
Cn1nc([N+](=O)[O-])nc1Oc1ccccc1F	1.0%[12.7 µM]	2.7%	24.0%	0.1%	6.0%	-3.9
COc1ccc(C(=O)NC(=S)Nc2ccc(CN3CCOCC3)cc2)cc1Br	44.7µM*	/	1.5%	/	/	-0.9
CCN1CCN(CC(=O)Nc2cc(C(F)(F)F)ccc2OCCOC)CC1	2.82µM*	-6.8%	79.4µM*	-7.3%	-7.4%	-0.2
CCOC(=O)C1=C(C)N=c2s/c(=C3/C(=O)Nc4ccccc43)c(=O)n2C1c1ccc(C)cc1 (stereo not given)	?	-5.6%	24.2%	3.0%	-3.4%	-1.0
CCCn1c(CN2CCN(c3ccc(OC)cc3)CC2)nc2c1c(=O)[nH]c(=O)n2C	25.1µM*	-1.2%	/	2.5%	-8.4%	/
CCC(Sc1nnc(-c2ccco2)n1C)C(=O)Nc1nnc(C)s1 (stereo not given)	10.8%	/	26.0%	/	/	1.6
Cc1ccc(-n2nc(-c3ccc(OC(F)(F)F)cc3)cc2N)cc1C	/	?	2.3%	8.6%	11.2µM*[quencher]	0.4
COc1ccc(N2CCN(C(=O)Cc3csc(NC(=O)Nc4ccccc4OC)n3)CC2)cc1	7.94µM*	/	/	/	/	/
COc1ccc(C2(CNC(=O)C(=O)Nc3ccc(C)c(Cl)c3)CCCC2)cc1OC	-1.6%[59 µM]	-4.4%	/	4.1%	-8.6%	/
CC(C)(C)CC(C)(C)c1cc(Cc2cc(C(C)(C)CC(C)(C)C)cc(-n3nc4ccccc4n3)c2O)c(O)c(-n2nc3ccccc3n2)c1	2.4%[12.7 µM]	/	14.3%	/	/	/
COc1ccc(N2CCN(C(=O)c3ccccc3NC(=O)c3ccccc3)CC2)cc1	44.7µM*	/	2.1%	/	/	4.5
CC[C@@H](c1ccccc1)n1c(=O)n2n(c1=O)[C@H]1[C@H](O)[C@H]3O[C@@H]3/C(=N/OC/C=C(\C)CCC=C(C)C)[C@@H]1CC2	/	-3.8%[11.5 µM]	7.0%	-4.2%[11.6 µM]	-1.2%[11.6 µM]	1.5
Nc1ccc(S(N)(=O)=O)cc1	-17.4%[21.5 µM]	-1.7%	21.3%	-2.7%	-7.5%	0.1
COc1ccc(C2CC(c3ccccc3)=NN2C(=O)COC(=O)/C=C/c2ccc(O)c(OC)c2)cc1 (stereo not given)	-3.1%[12.7 µM]	-5.6%	3.4%	-3.6%	?	0.9
Cc1noc(C)c1COc1cccc(C(=O)OC(C)C(=O)Nc2c(C)n(C)n(-c3ccccc3)c2=O)c1 (stereo not given)	-26.8%	3.7%	0.8%	-7.7%	-5.1%	4.7
COc1cccc(C(=O)NCc2ccc3[nH]c(C)cc3c2)c1	35.5µM*	9.4%	?	-3.1%	7.5%	-10.3
SMILES	G9a inh	Tau ThT inhib	Sfp PPTase inh	Tau FP inhib	Tau fluor counter	Coupling enz
CC1CCCCC1NC(=S)NC(=O)c1sc2ccccc2c1Cl (stereo not given)	/	-10.6%	31.6µM*	1.9%	-3.9%	-8.0
CN(C)c1ccc(-c2nccc(NCc3cccs3)n2)cc1	17.0%[0.501 µM]	/	?	/	/	-0.2
O=C(CC1CC2CCC1C2)Nc1nc(-c2ccccn2)cs1 (stereo not given)	20µM*	?	35.5µM*	-9.6%	?	-3.9
c1ccc(CCc2nn3c(-c4ccncc4)nnc3s2)cc1	?	0.3%	?	-2.6%	0.5%	0.0
Cc1ccc(Cl)cc1N1CCN(C(=O)c2ccc3c(c2)N(Cc2ccccc2)CCS3)CC1	?	-11.6%	/	-6.7%	-19.5%	/
CCOC(=O)c1sc(NC(=O)C(C)Sc2nc(-c3ccccc3)cc(C(F)(F)F)n2)c(C(=O)OC)c1C (stereo not given)	1.1%[59 µM]	-3.6%	/	-14.0%	-5.4%	/
CC(C)N1CCC(N2CCN(C3CCCC3)CC2CCO)CC1 (stereo not given)	/	-1.1%	3.9%	8.3%	5.0%	2.0
CCCN=Cc1ccc(O)cc1	28.5%[12.7 µM]	-0.7%	11.7%	3.4%	5.8%	-0.3
O=[N+]([O-])c1cc(C(F)(F)F)cc([N+](=O)[O-])c1NCCCN1CCOCC1	-45.7%	-15.9%	14.8%	5.7%	-5.7%	-3.8
CN(C)c1ncc2nc(-c3cccs3)c(=O)n(C3CC3)c2n1	6.9%[12.7 µM]	/	6.0%	/	/	2.2
COc1cccc(CN(C)Cc2c(O)ccc3ccccc23)c1	8.91µM*	/	-2.7%	/	/	-16.2
COc1cccc(C2/C(=C(/O)c3ccc4c(c3)CC(C)O4)C(=O)C(=O)N2CC2CCCO2)c1 (stereo not given)	22.9%[0.501 µM]	/	9.4%	/	/	/
CC1=NN(c2ccccc2)C(=O)/C1=C\c1cn(C)c2ccccc12	11.2µM*	7.08µM*	-10.3%	?	?	-17.1
CCN(CC)c1ccc(NC(=O)c2cc(CN3CCCC3)on2)c(C)c1	14.1µM*	-15.5%	/	4.3%	-10.4%	/
CCC1CCC2(CC1)NNC(=S)NN2	2µM*	-12.2%	56.2µM*	-7.6%	-3.9%	-1.2
O=C(CSc1nnc(CCc2ccccc2)n1-c1ccc(Cl)cc1)c1ccccc1	11.2µM*	?	-18.7%	-6.3%	-19.2%	4.0
O=C(/C=C\c1ccc(O)c(O)c1)O[C@@H](Cc1ccc(O)c(O)c1)C(=O)O	/	?	50.1µM*	-5.2%	-24.5%	-6.7
COC1C=CC23c4cc5c(cc4CN(CC2O)C3C1)OCO5 (stereo not given)	-25.0%[2.33 µM]	-4.0%	-4.8%	10.4%	-4.9%	-1.8
COc1ccc(C(=O)/C=C/C(=O)N(CC(=O)NC2CCCCC2)CC2CCCO2)c(O)c1 (stereo not given)	8.91µM*	?	3.16µM*	?	0.0%	3.7
C=CCn1c(O)c(C2=c3ccccc3=NC2=O)s/c1=N/c1nccs1	?	?	-2.5%	?	?	1.6
CC(=O)c1ccccc1NS(=O)(=O)c1cccc2nsnc12	50.1µM*	/	1.8%	/	/	0.0
Cc1cc(Nc2cccc(Cl)c2)nc2ccc(NC(=O)c3cccc(N(C)C)c3)cc12	?	?	/	-8.0%	4.47µM*[quencher]	/

High-throughput results as filed in PubChem BioAssay.
